DT40 TDP1 CPT: growth inhibition of DT40 Tdp1-/-;hTDP1 cells with camptothecin (screen for TDP1 inhibitors). Potency, µM (top dose mostly 46.2 µM), without a hit: at the top dose activity change, negative = growth inhibition, usual class: inhibitors. 420,000 compounds, 12% hits. chicken DT40 Tdp1-/-;hTDP1 cells + 20 nM CPT, ATP luminescence, 48 h; further: on the % scale 0 is the no-effect control and ±100 the full control effect; nearly all actives have a fitted effect of over 55% in size
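Chicken DT40 Tdp1-/- cells stably complemented with human TDP1 were seeded at 400 cells/well in medium containing 20 nM camptothecin, exposed to pin-transferred compounds, and grown at 37 °C for at least 48 hr. Viability was read as ATP luminescence.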
HT1080NT lethal: kills 2HG-producing HT-1080-NT fibrosarcoma cells. HT-1080-NT fibrosarcoma viability, CellTiter-Glo ATP luminescence, 48 h. Potency, µM (series often up to 46.1 µM), inactives show at the highest dose activity, negative = less viability, most hits filed as cytotoxic. 360,000 compounds, 1.6% hits;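 further: NT is the 2HG producing partner of a matched IDH1 knockdown line; 0% = DMSO-treated cells and -100% = media-only wells without cells; nearly all actives have a fitted effect of over 55% in size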
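A 48-hour cytotoxicity screen used HT-1080-NT cells plated 2 hours before compound delivery. ATP-based CellTiter-Glo luminescence measured viability, normalized to DMSO and no-cell controls.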
HT1080 IDH1KD tx: HT-1080 IDH1 knockdown cell toxicity (counter line) | HT-1080 IDH1 knockdown viability, ATP luminescence, 48 h | Potency, µM (top dose mostly 46.1 µM), for inactives: top-dose activity, negative = toxicity, most hits filed as cytotoxic | 360,000 compounds, 2% hits | AID 686971;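 further: 0% = DMSO wells and -100% = cell-free medium wells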
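Assay cells: HT-1080 with IDH1 knockdown, 750 per well, RPMI/5% FBS. Exposure: 48 h at 37 °C following 2 h pre-incubation. Read: CellTiter-Glo luminescence; fitted concentration-response, curve class assigned.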
DT40 TDP1 no CPT: qHTS for Inhibitors of human tyrosyl-DNA phosphodiesterase 1 (TDP1): qHTS in cells in absence of CPT; DT40 Tdp1-/- hTDP1 cells, no CPT, ATP luminescence, 48 h; Potency, µM (top dose mostly 46.2 µM), for the others: at the highest dose activity change, negative = growth inhibition, usual class: inhibitors; 420,000 compounds, 15% hits; AID 686978, 2013; further: on the % scale 0 is the no-effect control and ±100 the full control effect; nearly all actives have a fitted effect of over 55% in size
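Chicken DT40 Tdp1-/- cells stably complemented with human TDP1 were seeded at 400 cells/well with DMSO in place of 20 nM camptothecin. After compound pinning, cells grew at least 48 hr at 37 °C; viability read by CellTiter-Glo luminescence.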
HepG2 tox: counter-screen for TGF-b inhibitors: cytotoxicity in HepG2 cells; HepG2 CAGA-GFP viability, ATP luminescence, 18 h; Potency, µM (titrated, usually from 46.1 µM), without a hit: at the highest dose activity change, negative = cytotoxicity, actives largely listed as cytotoxic; 410,000 compounds, 0.76% hits; AID 588856
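CellTiter-Glo luminescence gave cytotoxicity after 18 hours at 37 degrees C. The cells were HepG2 CAGA-GFP in 1% FBS DMEM, stimulated with 500 pg/mL TGF-beta after compound addition. %Activity was normalised to no-cell wells (complete cell-killing) and DMSO (no toxicity), and curves were fitted and classified.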
TGFb SMAD3 inh: inhibitors of TGF-b signaling; HepG2 CAGA-GFP TGF-b/SMAD3 reporter, GFP fluorescence, 18 h; TGF-beta stimulated, 500 pg/mL final; Potency, µM (series often up to 46.1 µM), without a hit: at the highest dose activity, negative = inhibition, usual class: inhibitors; 410,000 compounds, 1.2% hits; AID 588855; further: on the % scale 0 is the no-effect control and ±100 the full control effect; nearly all actives have a fitted effect of over 65% in size
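Per well, imaged GFP fluorescence of HEPG2 CAGA-GFP cells gives the signal; cells get compound, then TGF-beta (500 pg/mL final), 18 h at 37 degrees C; %Activity versus -TGF-beta and +DMSO controls.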
Starred values were filed as active, the others as inactive; ? = inconclusive; . = no result shown; ! = not active in a repeat. This is a sample that favours compounds with a hit; in the whole collection about 17% have one here. The call rests on the fitted dose curve; in most records, active means well fitted curve in the direction sought with a large enough effect; inconclusive means small, poorly fitted or top-dose-only effect, or another doubt; inactive means no such curve, though single readings can be large; an effect the other way counts as inactive or inconclusive. Potency means the concentration at half of the fitted maximal effect.

SMILES | DT40 TDP1 CPT | HT1080NT lethal | HT1080 IDH1KD tx | DT40 TDP1 no CPT | HepG2 tox | TGFb SMAD3 inh
CCOc1cc(/C=N/NC(=O)COc2ccc(C)cc2)ccc1OC(=O)c1cccs1 | ? | -9.2% | -8.9% | ? | -37.2% | 0.0%
C/C=C/COC(=O)C1=C(C)NC(=O)NC1c1ccc2c(c1)OCO2 (configuration not stated) | -20.3% | -16.0% | -8.9% | -7.9% | -0.8% | 15.9%
Cc1ccc(N(Cc2ccccc2)C(=O)c2cc(S(=O)(=O)N3CCOCC3)ccc2F)cc1 | 18.4µM* | 21.9% | 11.9% | 7.31µM* | 2.0% | -9.4%
CCOc1cc(S(=O)(=O)NCc2cccs2)ccc1Cl | ? | 3.0% | 0.7% | ? | -4.4% | -40.3%
Cc1nc(CS(=O)(=O)c2ccccc2)cc(N2CCOCC2)n1 | 9.2µM* | -4.2% | -4.7% | 9.2µM* | 0.9% | 33.9%
CC#CC[N+](C)(C)CCCCCCCC | 11.6µM* | -2.1% | -10.0% | 9.2µM* | 2.3% | 16.3%
CCN(CC)CCCN=Cc1c(-c2ccccc2)[nH]n(-c2nc3ccccc3s2)c1=O | -22.5% | -2.5% | -1.0% | ? | 5.7% | 1.3%
Cc1cccc(CNc2ccnc(-c3ccccc3C(F)(F)F)n2)c1 | 18.4µM* | . | . | ? | . | .
COc1ccc(C(C#N)CC(=O)c2ccc(OC)c(OCc3ccccc3)c2)cc1OC (configuration not stated) | 14.6µM* | 9.3% | -0.3% | 20.6µM* | -13.8% | -0.4%
CCOC(=O)N1CCC(Nc2ncnc3c2cnn3-c2ccc(C)cc2C)CC1 | 10.3µM* | -12.9% | -5.5% | 8.2µM* | -35.5% | ?
CC(C)(C)c1ccc(CC(=O)N2CCC2(C)C(=O)NCc2ccc(Cl)cc2)cc1 (configuration not stated) | ? | ? | 25.9µM* | 20.6µM* | -31.1% | ?
C/C(=N/NC(=O)c1ccc(Br)o1)c1cccc(NC(=O)c2ccc(C)o2)c1 | 16.4µM* | -4.0% | -1.0% | 20.6µM* | -21.4% | 8.3%
CCc1ccc(C(=O)c2cn(Cc3ccccc3)c3cc(OC)c(OC)cc3c2=O)cc1 | 16.4µM* | . | . | 16.4µM* | -82.8% | ?
CC(C)(C)c1ccc(S(=O)(=O)N2CCN(C(=O)C3CCC3)CC2)cc1 | 8.2µM* | 2.2% | 0.9% | 18.4µM* | 3.5% | 0.0%
COc1ccccc1C(=O)Nc1nc(-c2ccccc2)ns1 | -29.3% | . | . | 23.1µM* | -19.2% | 1.9%
CCSc1nnc(NC(=O)c2ccccn2)s1 | 5.01µM* | ? | ? | 3.16µM* | -38.7% | ?
Cc1ccc(NC(=O)COC(=O)C(NS(=O)(=O)c2ccc(Cl)cc2)C(C)O)c(Br)c1 (configuration not stated) | -10.7% | -1.2% | 13.5% | -19.6% | -18.3% | 0.0%
Cc1ccc(C(C)C)cc1-n1nnc(-c2cccc(Cc3ccc4ccccc4c3)c2)c1C(C)O (configuration not stated) | ? | -10.5% | -15.9% | ? | 4.6% | 8.0%
O=C(CCC(=O)c1ccccc1)Nc1ccc(F)c(Cl)c1 | 11.3% | . | . | 2.5% | -13.2% | 0.9%
O=c1c(-c2ccc(F)cc2)nc2cnc(N3CCOCC3)nc2n1CCc1ccccc1 | 18.4% | . | . | -2.2% | . | .
CCOC(=O)C1CCCN(C(=O)c2ccc3c(c2)N(C)C(=O)/C(=C/c2ccccc2Cl)S3)C1 (configuration not stated) | ? | -17.5% | -26.4% | 18.4µM* | -16.1% | ?
O=C(NC1CCCC1)c1ccc2c(c1)N(Cc1ccccc1F)C(=O)c1ccccc1S2 | ? | . | . | 14.6µM* | -13.4% | -6.7%
COc1ccccc1C(=O)Nc1nc(-c2ccc(S(=O)(=O)N3CCOCC3)cc2)cs1 | 2.59µM* | ? | ? | 2.31µM* | -23.2% | -6.9%
COc1ccc(CNC(=O)C(=O)NCC2CCCO2)cc1 (configuration not stated) | 16.4µM* | 10.0% | 11.4% | 20.6µM* | -21.4% | 0.0%
O=C1c2cccc3c(N4CCCCC4)ccc(c23)C(=O)N1c1cccc(O)c1 | ? | -27.9% | ? | ? | -29.9% | 47.5%
SMILES | DT40 TDP1 CPT | HT1080NT lethal | HT1080 IDH1KD tx | DT40 TDP1 no CPT | HepG2 tox | TGFb SMAD3 inh
O=C(/C=C/c1cccs1)c1cc(Cl)ccc1O | 16.4µM* | -2.8% | -12.5% | ? | -17.2% | -0.7%
CN(Cc1ccc(Cl)s1)C(=O)CCl | 3.26µM* | 20.6µM* | 8.2µM* | 1.84µM* | -63.0% | 7.08µM*
CCNC(=O)N(C)c1c(CC)nc2ccc(C(=O)Nc3cccc(OCC(=O)N(C)C)c3)cn12 | -2.9% | 19.3% | 27.0% | -6.4% | -1.3% | 6.9%
CN(C)CCNc1nc2sc3c(c2c(=O)n1-c1ccc(F)cc1)CCCCC3 | 20.6µM* | 23.1µM* | ? | ? | -23.1% | ?
Cc1ccccc1CN1C(=O)c2ccccc2Sc2ccc(C(=O)NC3CCCCC3)cc21 | 14.6µM* | . | . | 16.4µM* | 0.7% | 0.0%
Cc1ccc(NC(=O)c2cccc(C(=O)Nc3ccc(C)c(C)c3)n2)cc1C | -19.6% | 0.3% | 7.4% | ? | -15.5% | 6.7%
COC(=O)c1sccc1NC(=O)Nc1ccc(F)cc1F | -4.8% | 17.5% | -0.1% | -1.7% | -15.2% | -3.6%
CC(=O)Nc1ccc(/C=C2\C=Cc3ccccc32)cc1 | ? | . | . | ? | -29.4% | 0.7%
Nc1nc2cc3c(cc2cc1C(=O)NCc1ccc(F)cc1)OCO3 | 16.4µM* | ? | ? | 4.11µM* | . | .
CCCCNC(=O)C1(C)CCCCCN1Cc1cccc2c(OC)cc(C(=O)OCC)cc12 (configuration not stated) | ? | ? | ? | 13µM* | -26.9% | -5.7%
COc1ccccc1N1CCN(C(=O)c2c(-c3ccccc3Cl)noc2C)CC1 | ? | ? | ? | 20.6µM* | -9.8% | -19.5%
CN(CC(=O)Nc1ccc(C(N)=O)cc1)CC(=O)Nc1ccccc1Cl | 0.9% | -4.5% | -4.2% | 12.5% | -12.8% | 1.1%

Source: PubChem
